Screens (PubChem)
Marburg entry inh: Marburg virus entry inhibition; 300,000 tested, 1.8% active; Marburg virus pseudotyped entry inhibition, cell reporter; Potency, µM (doses to about 37.8 µM), without a hit: at the highest dose activity change, negative = inhibition, usual class: inhibitors; calls by dose curve; tested in HEK293 cells
HCV inhibitor: HCV inhibition; Huh7.5.1 HCVcc-Cre infection, luciferase reporter, 44 h; Potency, µM (top dose mostly 41.8 µM), for the others: at the top dose activity change, negative = inhibition, most hits filed as inhibitors; 340,000 tested, 3.4% active; active = well fitted inhibition curve with a large enough effect; inconclusive = small, poorly fitted or top-dose-only effect, or another doubt; inactive = no such curve, though single readings can be large or run the other way
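Whole-lifecycle infectious HCVcc-Cre system; cells 1,000/well, compound then virus (~0.5 moi) added 4 h after plating, 44 h culture. Luciferase read 15 sec following 15 min substrate incubation, room temp.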
LASV entry inh: inhibitors of Lassa virus binding or cell entry. 300,000 tested, 1.2% active. Potency, µM (doses to about 37.9 µM), inactives show at the highest dose activity change, negative = inhibition, hits mostly inhibitors. Lassa virus pseudotype entry inhibition, cell reporter; calls by dose curve; tested in HEK293 cells; also: nearly all actives have a fitted effect of over 50% in size
Vaccinia Venus: inhibitors of vaccinia virus (Venus reporter). Potency, µM (top dose mostly 36.5 µM), for inactives: at the highest dose activity change, negative = inhibition, hits mostly inhibitors. 330,000 tested, 0.46% active. Vaccinia virus Venus reporter expression, fluorescence; calls by dose curve; tested in A549 cells; also: nearly all actives have a fitted effect of over 30% in size
Vaccinia mCherry: vaccinia inhibition (mCherry reporter); 310,000 tested, 0.63% active; AID 720579; Potency, µM (doses to about 36.5 µM), inactives show at the highest dose activity change, negative = inhibition, most hits filed as inhibitors; Vaccinia virus mCherry reporter infection, fluorescence; calls by dose curve; tested in A549 cells; also: nearly all actives have a fitted effect of over 35% in size
Starred values were filed as active, the others as inactive; i = inactive; ? = inconclusive; . = not tested or not shown; [ ] = remark or other dose. This is a sample that favours compounds with a hit; in the whole collection about 4.6% have one here. % is scaled to controls: 0 for no effect and ±100 for the full control effect; potency is read from the fitted curve at half-maximal effect.

SMILES	Marburg entry inh	HCV inhibitor	LASV entry inh	Vaccinia Venus	Vaccinia mCherry
C=CC[n+]1ccc(/C=C2\C=Cc3cc(C)ccc3N2CC)c2ccccc21	.	2.5µM*	.	.	.
Cc1ccc2c(CC(=O)Nc3c(C(=O)c4ccc(F)cc4)oc4ccccc34)coc2c1	2%[46.1 µM]	.	-12%[46.1 µM]	-8%	-8%
O=C1/C(=C/c2cccc([N+](=O)[O-])c2)CCc2ccccc21	?	3%	-18%	-8%	-15%
Cc1ccc(CC(=O)NO)cc1	.	.	.	-12%	-9%
CC(=O)c1c(C)[nH]c(C(=O)OCc2ccc(Br)cc2)c1C	?	4.5µM*	-23%	-19%	i
CCc1nnc(SCc2nc(-c3cccc(Cl)c3)oc2C)c2cc3sc(C)cc3n12	.	.	1%[46.1 µM]	-11%	i
O=c1c2cc(-c3ccccc3)sc2ncn1-n1cccc1	?	5%	8%	-21%	-17%
CN(c1ccccc1)S(=O)(=O)c1cccc(NC(=O)COc2ccccc2)c1	.	10µM*	.	.	.
COc1cccc(-c2ccnc(-n3ncc(C(=O)N(C)CCc4ccccn4)c3C)n2)c1	.	.	.	-9%	-12%
Cc1cc(C)c(OCCCCNCc2ccccc2)c(Cl)c1	?	11µM*	?	.	.
COc1ccccc1-c1cc(C(=O)N/N=C/c2sccc2C)c2ccccc2n1	13µM*	?	?	-9%	.
COc1cc(NC(=O)COCc2cc(-c3ccc4c(c3)OCO4)on2)cc(OC)c1	.	.	3%[46.1 µM]	-7%	-10%
O=C(Nc1nccs1)c1ccccc1Br	.	-3%	.	.	.
Cc1ccc([N+](=O)[O-])cc1N=Nc1c(-c2ccc([N+](=O)[O-])cc2)[nH]n(C(N)=S)c1=O	.	7.9µM*	.	.	.
Cc1ccc(-c2nc(NC(=O)c3nn(C)cc3[N+](=O)[O-])sc2C)cc1	-1%	4.5µM*	.	.	.
COc1ccc(-c2noc(N3CCC(C(=O)Nc4ccc(C)c(F)c4)CC3)n2)cc1OC	?	.	0%[46.1 µM]	-12%	-21%
CN(C)c1nc(CN2CCCCC2c2cccnc2)nc2ccccc12 (stereo unspecified)	.	.	.	-7%	-16%
CC(=O)Nc1ccc(N2C(C(C)=O)=NN(c3ccc(Cl)cc3)C2c2sccc2C)cc1 (stereo unspecified)	21µM*	?	?	.	.
COC(=O)C1=C(C)N(Cc2ccccc2)C(=NCCc2ccccn2)NC1c1cccc(F)c1 (stereo unspecified)	-21%[14.2 µM]	.	.	.	.
Cc1cccc(-c2cc3nc4c(c(N5CCCC(O)C5)n3n2)CCC4)c1 (stereo unspecified)	?	7.1µM*	?	-24%	-24%
CCOC(=O)CNC(=O)O[C@@H]1C(=O)c2cc(OC)ccc2O[C@H]1c1ccc(OC)c(Br)c1	7%[14.2 µM]	.	?	.	.
Cc1c(Nc2cc(Cl)c3nonc3c2[N+](=O)[O-])c(=O)n(-c2ccccc2)n1C	?	4µM*	?	28µM*	?
O=[N+]([O-])c1ccc(-c2nc(Nc3cccc(O)c3)c3ccccc3n2)cc1	.	6.3µM*	.	.	.
O=C(COC(=O)c1ccccc1C(=O)c1ccc(Cl)c([N+](=O)[O-])c1)NC1CCCCCC1	4.1µM*	13µM*	18µM*	.	.
COc1ccccc1C(=O)Nc1nc(-c2ccc(S(=O)(=O)N3CCOCC3)cc2)cs1	7.3µM*	3.5µM*	3.7µM*	.	.
CCN(c1ccccc1)S(=O)(=O)c1ccc(OC)c(NC(=O)C2CC2)c1	.	-23%	.	.	.
CC(C)CCNC(=O)C1CCN(S(=O)(=O)c2cccc3nsnc23)CC1	3%[46.1 µM]	.	2%[46.1 µM]	-11%	-10%
c1ccc(-c2nc(NCc3cccnc3)c3ccccc3n2)cc1	?	10µM*	-1%	?	-23%
CCOC(=O)Cc1csc(NC(=O)/C=C/c2ccco2)n1	.	-5%	.	-2%[7.34 µM]	-6%[7.34 µM]
